Test results from PubChem BioAssay AID1159580 (chemical genetic matrix, 2015).
Several values for one entry are separate records, joined by “and”; a condition that tells them apart may be missing. Equal values may be shown once. The campaign covered roughly 5,500 compounds. About 2,000 (36%) were called active. Roughly 18% stayed inconclusive and do not appear here. Rule as the data show it: active = normalized growth mostly below about 0.91 (no sharp cut-off); inconclusive = no clear call, values can overlap the other calls; inactive = mostly above about 0.92. The list shows a part of the results.

Assay: chemical genetic growth profiling, strain panel (AID 1159580);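 also: tested at 20 µM; growth read once vehicle control cultures reached saturation at 30 °C; 1 = growth at the plate median or of vehicle wells; lower values mean less growth of the strain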
Details: S. cerevisiae deletion strains, growth OD

Measured: normalized growth

Nc1ncnc2c1ncn2C1O[C@H](COP(=O)(O)O)[C@@H](O)[C@H]1O (stereo partly specified)
active: locus YCL029C, strain bik1, stronger effect = lower value 0.523 | locus YDL192W, strain arf1, stronger effect = lower value 0.811 | locus YDR101C, strain arx1, stronger effect = lower value 0.589 | locus YDR318W, strain mcm21, stronger effect = lower value 0.73 | locus YDR388W, stronger effect = lower value 0.209 | locus YDR502C, strain sam2, stronger effect = lower value 0.632 | locus YER110C, stronger effect = lower value 0.798 | locus YGL086W, strain mad1, stronger effect = lower value 0.74 | locus YGR135W, strain pre9, stronger effect = lower value 0.776 | locus YHR079C, strain IRE1 (second series), stronger effect = lower value 0.345 | locus YHR200W, strain rpn10, stronger effect = lower value 0.911 | locus YIR030C, strain dcg1, stronger effect = lower value 0.648 | locus YJL168C, strain set2, stronger effect = lower value 0.927
inactive: locus YAL013W, strain DEP1, stronger effect = lower value 1.01 | locus YAL021C, strain ccr4, stronger effect = lower value 0.996 | locus YAL026C, strain drs2, stronger effect = lower value 1 | locus YAL030W, strain snc1, stronger effect = lower value 0.997 | locus YBL061C, strain skt5, stronger effect = lower value 0.999 | locus YBR009C, strain hhf1, stronger effect = lower value 0.95 | locus YBR021W, strain FUR4, stronger effect = lower value 1.01 | locus YBR023C, strain chs3, stronger effect = lower value 0.99 | locus YBR171W, strain sec66, stronger effect = lower value 1 | locus YBR229C, strain ROT2, stronger effect = lower value 1.01 | locus YBR231C, strain swc5, stronger effect = lower value 1.01 | locus YBR279W, strain paf1, stronger effect = lower value 0.999 | locus YCL011C, strain gbp2, stronger effect = lower value 0.991 | locus YCL016C, strain dcc1, stronger effect = lower value 0.982 | locus YCL069W, strain vba3, stronger effect = lower value 0.996 | locus YCR088W, strain abp1, stronger effect = lower value 0.988 | locus YDL005C, strain med2, stronger effect = lower value 1.03 | locus YDL035C, strain GPR1, stronger effect = lower value 1.04 | locus YDL040C, strain nat1, stronger effect = lower value 1 | locus YDL074C, strain BRE1, stronger effect = lower value 1.03 | locus YDL101C, strain DUN1, stronger effect = lower value 1.01 | locus YDL134C, strain PPH21, stronger effect = lower value 1.02 | locus YDL185W, strain tfp1, stronger effect = lower value 0.992 | locus YDR001C, strain nth1, stronger effect = lower value 0.997 | locus YDR069C, strain doa4, stronger effect = lower value 1.04 | locus YDR137W, strain rgp1, stronger effect = lower value 1 | locus YDR150W, strain NUM1, stronger effect = lower value 1.02 | locus YDR159W, strain sac3, stronger effect = lower value 0.95 | locus YDR162C, strain NBP2, stronger effect = lower value 1.01 | locus YDR195W, strain ref2 1.01 | locus YDR297W, strain sur2, stronger effect = lower value 1.01 | locus YDR334W, strain swr1, stronger effect = lower value 1 | locus YDR335W, strain msn5, stronger effect = lower value 1 | locus YDR392W, strain spt3, stronger effect = lower value 0.95 | locus YEL003W, strain gim4, stronger effect = lower value 1 | locus YEL037C, strain rad23, stronger effect = lower value 0.993 | locus YEL061C, strain CIN8 (second series), stronger effect = lower value 1 | locus YEL061C, strain CIN8, stronger effect = lower value 1.01 | locus YER015W, strain faa2, stronger effect = lower value 0.987 | locus YER016W, strain bim1, stronger effect = lower value 0.97 | locus YER111C, strain swi4, stronger effect = lower value 0.991 | locus YER155C, strain BEM2 (second series), stronger effect = lower value 1.05 | locus YER155C, strain BEM2, stronger effect = lower value 1.01 | locus YER167W, strain BCK2, stronger effect = lower value 1.03 | locus YFR010W, strain ubp6, stronger effect = lower value 1.01 | locus YGL078C, strain dbp3, stronger effect = lower value 0.993 | locus YGL167C, strain pmr1, stronger effect = lower value 1 | locus YGL173C, strain kem1, stronger effect = lower value 0.995 | locus YGL227W, strain vid30, stronger effect = lower value 1.01 | locus YGL240W, strain doc1, stronger effect = lower value 1.04 | locus YGL248W, strain PDE1, stronger effect = lower value 1.02 | locus YGL253W, strain hxk2, stronger effect = lower value 0.972 | locus YGR078C, strain PAC10, stronger effect = lower value 1.02 | locus YGR229C, strain SMI1, stronger effect = lower value 1.03 | locus YGR252W, strain gcn5, stronger effect = lower value 0.987 | locus YHR013C, strain ard1, stronger effect = lower value 0.965 | locus YHR027C, strain rpn1, stronger effect = lower value 1 | locus YHR030C, strain SLT2, stronger effect = lower value 1.01 | locus YHR079C, strain IRE1, stronger effect = lower value 1.02 | locus YHR094C, strain hxt1, stronger effect = lower value 0.955 | locus YHR129C, strain ARP1, stronger effect = lower value 1.01 | locus YHR142W, strain chs7, stronger effect = lower value 1.01 | locus YIL066C, strain RNR3, stronger effect = lower value 1.03 | locus YIL073C, strain SPO22, stronger effect = lower value 1.03 | locus YIL125W, strain kgd1, stronger effect = lower value 0.999 | locus YJL092W, strain hpr5, stronger effect = lower value 1 | locus YJL095W, strain BCK1 (second series), stronger effect = lower value 0.996 | locus YJL095W, strain BCK1, stronger effect = lower value 0.99 and 0.989 | locus YJL115W, strain asf1, stronger effect = lower value 0.998 | locus YJL129C, strain trk1, stronger effect = lower value 1 | locus YJL134W, strain LCB3, stronger effect = lower value 1.01 | locus YJL154C, strain vps35, stronger effect = lower value 0.999 | locus YJL164C, strain tpk1, stronger effect = lower value 0.967 | locus YJL166W, strain qcr8, stronger effect = lower value 1.03 | locus YJL187C, strain SWE1 (second series), stronger effect = lower value 1.03 | locus YJL187C, strain SWE1, stronger effect = lower value 0.996 | locus YJR043C, strain POL32, stronger effect = lower value 1 | locus YJR066W, strain TOR1, stronger effect = lower value 0.965
